Test results published in PubChem BioAssay (NCI).
About 83,000 compounds went through this panel and 20% of them were active in at least one assay; those are over-represented in the sample as a whole.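 Step 1: grow cells in 96-well plates. Step 2: add test compound at a single concentration. Step 3: incubate 48 h. Step 4: record percent growth.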 The source made the active and inactive calls.

system: HCT-116 colon; assay: NCI-60 one-dose screen, 48 h (100 = growth as untreated, 0 = no growth, -100 = all killed); conditions: 10 µM unless noted
Procedure: Growth inhibition of the HCT-116 human tumor cell line is measured as a screen for anti-cancer activity. Cells are grown in 96 well plates and exposed to the test compound for 48 hours. Compounds are tested at a single concentration, which is 10^-5 M for most compounds. The reported endpoint is percent growth (GI% or GIPRCNT), where numbers from 0 - 100% represent growth inhibition, and numbers from -100% - 0 represent cell death. For example, a value of 40 represents 60% growth inhibition. A value of 0 means no net growth occurred over the course of the experiment. A value of -40 indicates 40% of cells at the beginning of the experiment died by the end of the experiment. A value of -100 means all cells are dead at the end of the experiment.
NCI-60 Human Tumor Cell Lines Screen was performed using the standard one-dose NCI protocol, which is described in more detail at https://dtp.cancer.gov/discovery_development/nci-60/default.htm.
Compounds with GIPRCNT values below 10 were considered active. Activity score was based on GIPRCNT using the following formula: […]
Score is 0 for GIPRCNT values of 100 or above, 50 for GIPRCNT values of 0, and 100 for GIPRCNT values of -100.

Compound | growth
CC(=O)c1c(Nc2ccc(F)c(F)c2F)[nH]c2c(F)cc(F)cc2c1=O | 3.09% (active)
COc1ccc(/C=C/C(=O)c2ccc(NC(=O)CSc3nnc(-c4cc(-c5ccccc5)nc5ccccc45)n3-c3ccccc3)cc2)cc1 | 98.7% (inactive)
COc1ccc(C2=C/C(=C\c3ccc(Cl)cc3)C(=O)N2/N=C/c2ccc(Cl)cc2)cc1 | 109% (inactive)
COC(=O)Cc1nc(C#N)c(N(C)C)o1 | 97.1% (inactive)
CNC(=O)c1c(NC(=O)c2ccc(C(C)(C)C)cc2)sc2c(CN(C)C)c(O)ccc12 | -88.4% (active)
CCN1C(=S)N(CC)C2C1NC(=S)N2/N=C/C=C/c1ccccc1OC (stereo not given) | 13.6% (inactive)
COc1ccc2nc3ccccc3c(NCc3ccc(F)cc3)c2c1 | 8.89% (active)
C=CCOC(=O)C1=C(C)NC(=O)NC1c1c(Cl)n(C)c2ccccc12 (stereo not given) | 93.4% (inactive)
Cc1ccc(/C=C(\C#N)C(=O)Nc2ncc(Cc3cc(Cl)ccc3Cl)s2)o1 | 54.4% (inactive)
O=C1Nc2ccccc2C2c3cccn3-c3ccccc3N12 (stereo not given) | 78.2% (inactive)
COc1ccccc1-n1c(-c2cc(O)ccc2C)cn2c3c(=O)[nH]c(=O)n(C)c3nc12 | 86.5% (inactive)
CCCCCCOC(=O)CC1=C(C)/C(=C/c2[nH]c(-c3ccc[nH]3)cc2OC)N=C1C | -79% (active)
O=C(/C=C/c1cccc(Cl)c1)c1cccc(OCCCCOc2cccc(C(=O)/C=C/c3cccc(Cl)c3)c2)c1 | -13.7% (active)
N#C/C(=C\c1ccc(Cl)cc1Cl)C(=O)Nc1ncc(Cc2ccc(Cl)c(Cl)c2)s1 | 78.5% (inactive)
CCCCCCCCn1ccc2cc(NC(=O)Cn3cc(CN4CCCCCC4)nn3)ccc21 | -77.3% (active)
CCOC(=O)Cn1c(=O)c2c3ccccc3n(C)c2n2nnc(-c3ccccc3)c12 | 65% (inactive)
Cc1cc2oc(=O)cc(CP(=O)(O)O)c2cc1O | 100% (inactive)
Cn1cccc1/C=C1\C(=O)Nc2ccccc21 | 102% (inactive)
Cc1ccccc1CNc1c2ccccc2nc2ccccc12 | 7.9% (active)
O=c1nc(Nc2nc3ccccc3s2)[nH]c(=O)c2ccccc12 | 103% (inactive)

Compound | growth
C=C(c1ccc(C(=O)O)cn1)c1cc2c(cc1C)C(C)(C)CCC2(C)C | 82.3% (inactive)
COC(=O)c1ccc2c(c1)c1c(C)c3ccncc3c(C)c1n2C | 10.9% (inactive)
Cn1cc(-c2csc(-c3cn(C)c4ccc(Br)cc34)n2)c2cnccc21 | -89.8% (active)
CC1(C)CC2=C3C=C[C@@H]4[C@@]5(C)CC[C@H](O)C(C)(C)[C@@H]5CC[C@@]4(C)[C@]3(C)CC[C@@]2(C(=O)O)CC1=O | 12.8% (inactive)
N#CC(C#N)N=Nc1ccc(Cl)cc1Cl | 66.1% (inactive)
CN1C(=O)N(C)C2C1NC(=S)N2/N=C/C=C/c1ccccc1[N+](=O)[O-] (stereo not given) | 19.5% (inactive)
O=C(CN1CCN(c2cc3c(cc2F)c(=O)c(C(=O)O)cn3C2CC2)CC1)N/N=C/c1ccncc1 | 104% (inactive)
C[C@@H]1CC[C@@]2(OC1)O[C@H]1C[C@H]3[C@@H]4CC=C5C[C@@H](O[C@@H]6O[C@H](CO)[C@@H](O[C@@H]7O[C@@H](CO)[C@H](O)[C@H]7O)[C@H](O)[C@H]6O[C@@H]6O[C@@H](C)[C@H](O)[C@@H](O)[C@H]6O)CC[C@]5(C)[C@H]4CC[C@]3(C)[C@H]1[C@@H]2C | -84% (active)
Fc1ccc2c(c1)c(-c1nc(-c3c[nH]c4ncccc34)cs1)cn2CCCN1CCOCC1 | 40.4% (inactive)
CC(C(=O)O)n1c(O)c(C=Nc2cccnc2)sc1=S (stereo not given) | 89.4% (inactive)
CCCCCCCCn1ccc2cc(NC(=O)Cn3cc(CN4CCOCC4)nn3)ccc21 | 92.5% (inactive)
Cc1nc2sc(C(=O)Nc3ccccc3)c(N)c2cc1C(=O)/C=C/c1ccccc1 | -66.9% (active)
COc1cc2c(cc1O)[C@@]1(C)[C@H](c3ccccc3Br)OC(=O)N1CC2 | 77.1% (inactive)
CCOC(=O)c1c(C)nc2ccccc2c1/C=C/c1ccc(OC)cc1 | 55.7% (inactive)
COc1cc(-c2nc(SCCC(C)C)nc(N3CCOCC3)c2C#N)cc(OC)c1OC | 5.13% (active)
CCN(CC)c1ccc(/C=N/NC(=O)c2ccc(Nc3ccnc(C(F)(F)F)c3)cc2)c(O)c1 | 23.6% (inactive)
O=C1c2cccnc2C(=O)c2c1c(C(=O)OCCCN1CCCCC1)c1ccccn21 | -20.3% (active)
Cc1ccc(-c2nc(C#N)c(S(=O)(=O)NCCO)o2)cc1 | 51.6% (inactive)
CC1CN=C(c2cccc(-c3ccc(-c4ccccc4)o3)c2)N1 (stereo not given) | -67.9% (active)
CC(C)c1ccc(NC(=O)Nc2ccc(NC(=O)c3ccccc3N)cc2)cc1 | 51.8% (inactive)
